For 27 compounds, composite z-score results are on record in PubChem BioAssay.

This assay concerns Human papillomavirus type 1a E7 protein (residues 1-88). Kind of assay: HPV1a E7 small-molecule binders, primary screen, biochemical, small-molecule microarray, residues 1-88, 635 nm (AID 1129). The note with it: small-molecule microarray binding, fluorescence 635 nm; higher = more signal.
Take `CC[C@H]1C2=C3C(CC[C@H]4C(OCc5ccc(F)cc5C(F)(F)F)OC[C@](C)([C@@H]34)N(C(=O)OC(C)(C)C)C2)C(COC)C1COC` (some centres not stated): the composite z-score is 0.0144.
For `CC(C)N1C(=O)C[C@@](C(=O)NCCCN(C)C)(c2ccc([N+](=O)[O-])cc2)[C@H]1c1ccc(CO)cc1` the value was -0.605; for `NC(=O)NCC#Cc1ccc2c(c1)[C@]1(C(=O)N2)[C@H](C(=O)NC[C@H](O)c2ccccc2)[C@H]2C(=O)O[C@H](c3ccccc3)[C@H](c3ccccc3)N2[C@@H]1c1ccc(OCCO)cc1`, 1.05; for `Cc1ccccc1C(O)C1C=CC2C(=O)N(C)C(=O)C2N1N(c1ccccc1)c1ccccc1` (configuration not stated), -0.298.
For `C=CCC(OC(C)=O)[C@@H]1[C@@H](N(Cc2cc3ccccc3o2)C(=O)c2ccc(C)cc2)c2cc(OCCCO)ccc2N1C(=O)Cc1ccc(OC)cc1` (some centres not stated) the value was -0.454.
As for `COC(=O)C1=CC(CCCO)=CC(C2CC2)N(C)C=C1C(=O)OC` (configuration not stated), the composite z-score was -0.308.
On to `COc1cc2c(cc1OC)CN(C(=O)[C@@H]1[C@H]3C(=O)O[C@H](c4ccccc4)[C@H](c4ccccc4)N3[C@H](c3ccc(OCCO)cc3)[C@@]13C(=O)Nc1ccc(C#CC4(O)CCCCCC4)cc13)CC2`, for which the composite z-score was determined as 1.18.
As for `COc1cc(OC)c(C(O)C2C=CC3C(=O)N(c4ccccc4)C(=O)C3N2Nc2ccccc2)cc1Br` (configuration not stated), the composite z-score stood at 1.18.
For `COc1ccc([Si](C)(C)[C@@H]2[C@@H](CC(=O)N(CCO)Cc3ccccc3)O[C@]3(C(=O)N(Cc4cccc(N5C(=O)c6cccc7cccc5c67)c4)c4ccccc43)[C@H]2C)cc1` the value was -0.46.
`COC(=O)c1c2oc(c1C(=O)OC)C(=O)N(C)Cc1cn(nn1)C[C@H](Cc1ccccc1)NC(=O)N[C@H](CO)CC2` had a composite z-score of -1.52.
In turn, `O=C(CS)NCCCCCCNC(=O)[C@H]1C[C@H]2C(=O)N[C@@H](Cc3ccccc3)C(=O)N2[C@H]1c1ccc(O)cc1` came in with a composite z-score of 1.25.
In turn, `O=C1C2C=CC(C(O)c3ccccc3)N(Nc3ccccc3F)C2C(=O)N1c1ccccc1` (configuration not stated) yielded a composite z-score of 0.506.
With `CC(C)(C)N1CC=CC23O[C@@H]4C=CCOC(=O)[C@@H]4[C@H]2C(=O)N(CCCCCCO)[C@@H]3C1=O` (some centres not stated) the figure was -0.184.
For `CCCCO[C@H]1C[C@H]2C(I)=C[C@@H]1C(=O)[C@]21CO1` the value was -0.522; for `C=CCOC(=O)[C@H]1[C@@H]2C(=O)O[C@@H](c3ccccc3)[C@@H](c3ccccc3)N2[C@@H](c2ccc(OCCOC(=O)[C@@H]3C[C@@H]4C(=O)N5CCC[C@H]5C(=O)N4[C@@H]3c3ccc(O)cc3)cc2)[C@]12C(=O)Nc1ccc(I)cc12`, 0.246; for `C=CCOC(=O)[C@H]1[C@@H]2C(=O)O[C@@H](c3ccccc3)[C@@H](c3ccccc3)N2[C@@H](c2ccc(OCCOC(=O)[C@H]3C[C@H]4C(=O)N[C@@H](CCCCNC(C)=O)C(=O)N4[C@H]3c3ccc(O)cc3)cc2)[C@]12C(=O)Nc1ccccc12`, 1.12.
`CCOc1cc(C(O)C2C=CC3C(=O)N(C)C(=O)C3N2Nc2ccccc2)ccc1O` (configuration not stated) displayed a composite z-score of 0.881.
As to `C#CCN([C@@H](Cc1ccc(O)cc1)C(=O)OC)[C@@H](/C=C/C1CC1)[C@H](O)Cc1ccccc1`, the composite z-score was -0.968.
The compound `O=c1n(-c2ccccc2)c(=O)n2n1CC(COc1ccccc1)=C([C@H](O)CCc1ccccc1)[C@@H]2CO` returned a composite z-score of 0.0864.
The compound `CC(=O)NCCCC[C@@H]1NC(=O)[C@H]2C[C@@H](C(=O)NCCCC[N+](C)(C)C)[C@@H](c3cccc(OCCO)c3)N2C1=O` yielded a composite z-score of -0.416.
For `CN1C(=O)C2C=CC(C(O)c3ccccn3)N(N(c3ccccc3)c3ccccc3)C2C1=O` (configuration not stated) the value was 0.669; for `C[N+](C)(C)CCCCCCNC(=O)[C@H]1C[C@H]2C(=O)NCC(=O)N2[C@H]1c1ccc(O)cc1`, 0.996.
With `CCCC[C@@H]1C[C@H]1[C@@H](NC(=O)c1cccs1)c1ccc(C(F)(F)F)cc1` the figure was -0.654; with `COc1ccc(CCN2C(=O)[C@@]3(Cc4ccccc42)c2ccccc2C(=O)N(Cc2ccccc2OC)[C@H]3c2ccc(CO)cc2)cc1`, -1.04.
With `C[C@@H]1NC(=O)[C@@]23C(=O)N[C@@H](Cc4ccccc4)C2[C@H](C)[C@@]2(C)O[C@H]2C3/C=C/C/C=C\CNC(=O)[C@@H]2CCCN2C1=O` (some centres not stated) the figure was -0.715; with `C=C(/C(=C/C[C@H](OC(C)=O)c1cccc(OCCO)c1)c1cnc2ccccc2c1)C(C)C`, 0.68; with `[N-]=[N+]=NCc1ccccc1[C@H]1OC(c2ccc(OCCCO)cc2)=N[C@@]1(CCS(=O)(=O)c1ccccc1)C(=O)NCC(O)CO` (some centres not stated), 1.26.
